Results filed as inconclusive are left out. Where a call stands in place of a potency, no number is given. Activity calls are given as the source filed them. Calls come from the whole dose curve; as a rule, active = well fitted curve in the direction sought with a large enough effect; inconclusive = small, poorly fitted or top-dose-only effect, or another doubt; inactive = no such curve, though single readings can be large; an effect the other way counts as inactive or inconclusive. Where a SMILES comes first, the peptide text is derived from it. Bridges are numbered along the chain shown (N, C = ends). [ ]: non-standard residue; d: D form. hArg = N=C(N)NCCCC[C@H](N)C(=O)O; Mpa = O=C(O)CCS

Experiment [1] deals with ATP-dependent 6-phosphofructokinase (Trypanosoma brucei brucei) (UniProt O15648). The experiment can be described thus: qHTS Assay to Find Inhibitors of T. brucei phosphofructokinase: hit validation (AID 492961).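 Note: luminescence reports ADP formed as PFK phosphorylates fructose-6-phosphate with ATP; series mostly up to about 51 µM.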 In a few lines:
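Reaction: 0.1 M triethanolamine pH 8.0, 5 mM MgCl2, F6P 0.5 mM, ATP 0.1 mM, PFK 1.25 nM, 45 min RT. Read-out: ADP-Glo luminescence. Analysis: concentration-response fits, classed by r2 and efficacy.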
Background: qHTS replaces the single test concentration by a dilution series.

Experiment [2] concerns the target Ubiquitin carboxyl-terminal hydrolase 1 (Homo sapiens) (UniProt O94782). Briefly: Inhibitors of USP1/UAF1: Pilot qHTS (AID 504865).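 Note: rhodamine fluorescence freed from ubiquitin-rhodamine substrate followed over time; top concentration of the series differs between compounds; nearly all actives have a fitted effect of over 35% in size.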 An outline of the steps: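 Enzyme-free wells gave the negative control, while test wells held 1nM USP1/UAF1 preincubated with compound for 15 min at room temperature. Ub-Rho at 150nM final started the reaction, and fluorescence at 480/540 nm was recorded kinetically.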

For experiment [3], the target named is DNA dC->dU-editing enzyme APOBEC-3G (Homo sapiens) (UniProt Q9HC16). Briefly: qHTS for inhibitors of Vif-A3G interactions: Validation (AID 588379). An outline of the steps: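 Yellow fluorescence (Ex 488, Em 500-530) of Vif-coexpressing HeLa A3G-eYFP cells, scanned by Acumen cytometer, reports blocked A3G degradation. Cells plated at 700/well overnight at 37 deg C before compound addition, then a further overnight compound incubation at 37 deg C.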
DNA dC->dU-editing enzyme APOBEC-3G (Homo sapiens), sequence (Q9HC16 whole entry, looked up): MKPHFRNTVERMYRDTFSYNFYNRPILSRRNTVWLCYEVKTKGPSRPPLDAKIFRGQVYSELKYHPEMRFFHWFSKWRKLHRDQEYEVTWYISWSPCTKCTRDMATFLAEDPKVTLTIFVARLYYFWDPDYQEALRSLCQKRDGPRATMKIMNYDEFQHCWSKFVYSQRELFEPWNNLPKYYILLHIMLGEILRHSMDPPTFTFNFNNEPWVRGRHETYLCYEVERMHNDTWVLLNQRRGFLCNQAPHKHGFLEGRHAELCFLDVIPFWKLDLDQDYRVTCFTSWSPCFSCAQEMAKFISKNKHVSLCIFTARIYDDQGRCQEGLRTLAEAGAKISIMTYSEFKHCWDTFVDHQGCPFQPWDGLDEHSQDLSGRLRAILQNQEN

Ubiquitin carboxyl-terminal hydrolase 1 (Homo sapiens), sequence (O94782 whole entry, looked up): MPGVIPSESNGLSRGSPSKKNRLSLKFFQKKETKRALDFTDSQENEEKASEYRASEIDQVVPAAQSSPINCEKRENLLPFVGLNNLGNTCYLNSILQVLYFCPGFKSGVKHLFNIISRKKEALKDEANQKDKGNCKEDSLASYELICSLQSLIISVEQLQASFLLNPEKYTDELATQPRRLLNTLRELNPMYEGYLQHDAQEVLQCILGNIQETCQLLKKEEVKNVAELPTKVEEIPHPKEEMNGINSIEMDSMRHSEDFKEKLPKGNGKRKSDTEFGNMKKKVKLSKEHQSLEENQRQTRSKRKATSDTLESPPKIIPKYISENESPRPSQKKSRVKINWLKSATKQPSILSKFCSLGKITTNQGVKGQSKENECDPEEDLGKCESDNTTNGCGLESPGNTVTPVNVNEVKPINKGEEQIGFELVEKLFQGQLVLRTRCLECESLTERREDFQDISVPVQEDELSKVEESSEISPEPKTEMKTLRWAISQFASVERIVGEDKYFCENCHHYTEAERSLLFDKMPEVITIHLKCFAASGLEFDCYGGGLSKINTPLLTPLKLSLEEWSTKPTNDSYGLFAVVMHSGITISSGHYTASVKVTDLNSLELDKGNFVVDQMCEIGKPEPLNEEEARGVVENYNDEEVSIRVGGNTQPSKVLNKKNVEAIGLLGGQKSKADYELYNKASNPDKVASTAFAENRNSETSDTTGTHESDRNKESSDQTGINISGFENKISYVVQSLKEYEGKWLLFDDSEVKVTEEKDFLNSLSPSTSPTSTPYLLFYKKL
ATP-dependent 6-phosphofructokinase (Trypanosoma brucei brucei), sequence (O15648 whole entry, looked up): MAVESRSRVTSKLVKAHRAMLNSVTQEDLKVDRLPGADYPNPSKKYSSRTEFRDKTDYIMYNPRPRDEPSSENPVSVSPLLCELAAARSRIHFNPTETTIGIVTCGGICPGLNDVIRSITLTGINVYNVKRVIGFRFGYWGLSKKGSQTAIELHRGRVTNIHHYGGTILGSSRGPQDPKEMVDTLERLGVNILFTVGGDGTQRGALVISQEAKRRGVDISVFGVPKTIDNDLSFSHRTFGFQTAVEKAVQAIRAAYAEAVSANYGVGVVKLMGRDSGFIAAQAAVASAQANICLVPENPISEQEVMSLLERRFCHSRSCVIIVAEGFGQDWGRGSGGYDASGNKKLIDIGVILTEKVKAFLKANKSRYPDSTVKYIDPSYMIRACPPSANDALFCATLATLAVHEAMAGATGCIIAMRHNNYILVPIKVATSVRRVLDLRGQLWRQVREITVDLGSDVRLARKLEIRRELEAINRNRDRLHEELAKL

`CN1CCN(C(=O)C2CCCCC2)CC1`: the compound was called inactive in experiment [1]. Besides, the Potency result in experiment [2] was “inactive”.
Consider `CCc1nnc(NS(=O)(=O)c2ccc(N)cc2)s1`, for which the result in experiment [1] was inactive. Moreover, the Potency entry in experiment [2] was “inactive”.
With `CC(=O)Oc1cccc(C)c1`, in experiment [1], the compound was called inactive. Further, the Potency entry in experiment [2] was “inactive”.
With `CC(C(=O)O)c1ccc2c(c1)Cc1cccnc1O2` (stereo unspecified), in experiment [1], the outcome was inactive. Further, the Potency result in experiment [2] was “inactive”.
On to `NCC1CCC(C(=O)Oc2ccc(CCC(=O)O)cc2)CC1` (stereo unspecified), for which the compound was called inactive in experiment [1]. Further, the Potency entry in experiment [2] is “inactive”.
Turning to `CC[N+](C)(CC)CCOC(=O)C1c2ccccc2Oc2ccccc21`, in experiment [1], the outcome was inactive. Further, in experiment [2], the Potency entry was “inactive”.
With `O=C(O)CNC(=O)c1ccccc1I`, in experiment [1], the result was inactive. The Potency result in experiment [2] was “inactive”.
Regarding `Cc1ccc(S(=O)(=O)NC(=O)NC2CCCCC2)cc1`, the call in experiment [1] was inactive. For the same compound, the Potency result in experiment [2] was “inactive”.
As for `CCCCCCCC(=O)OCC(COC(=O)CCCCCCC)OC(=O)CCCCCCC`, the compound was classed as inactive in experiment [1]. Besides, the Potency result in experiment [2] was “inactive”.
For `CC(C)=CCC/C(C)=C/CO`, the outcome in experiment [1] was inactive. Besides, the Potency entry in experiment [2] was “inactive”.
With `O=C(O)c1ccc(OCCCOc2ccc(C(=O)O)cc2)cc1`, in experiment [1], the call was inactive. Also, the Potency result in experiment [2] is “inactive”.
On to `CCN1CC(CCN2CCOCC2)C(c2ccccc2)(c2ccccc2)C1=O` (stereo unspecified), for which, in experiment [1], the result was inactive. Also, the Potency entry in experiment [2] was “inactive”.
Consider `O[C@@H]1CO[C@H]2[C@@H]1OC[C@@H]2O`, for which, in experiment [1], the compound was called inactive. In experiment [2], the Potency entry is “inactive”.
With `C[C@@H]1CCC[C@H](C)N1`, in experiment [1], the compound was classed as inactive. In addition, the Potency result in experiment [2] was “inactive”.
Consider `O=C(CN1CCNCC1)NC1CCCCC1`, for which the outcome in experiment [1] was inactive. For the same compound, the Potency entry in experiment [2] is “inactive”.
As to `CN1C[C@@H]2C[C@H]1CN2c1cc2c(cc1F)c(=O)c(C(=O)O)cn2C1CC1`, the outcome in experiment [1] was inactive. For the same compound, the Potency result in experiment [2] was “inactive”.
In the case of `O=c1[nH]c(=O)c2ccccc2o1`, in experiment [1], the result was inactive. Further, the Potency result in experiment [2] is “inactive”.
Turning to `C[C@@H]1O[C@@H](OC[C@H]2O[C@@H](Oc3c(-c4ccc(O)c(O)c4)oc4cc(O)cc(O)c4c3=O)[C@H](O)[C@@H](O)[C@@H]2O)[C@H](O)[C@H](O)[C@H]1O`, the Potency result in experiment [2] was “inactive”.
On the same count and under the same terms, the entry for `Cc1cc(NC(=O)C2=C(O)c3ccccc3S(=O)(=O)N2C)no1` is “inactive”.
`C[N+](C)(C)CC[N+]1(C)Cc2c(Cl)c(Cl)c(Cl)c(Cl)c2C1`: the result in experiment [1] and in experiment [3] was inactive. Further, the Potency result in experiment [2] is “inactive”.
Turning to `NS(=O)(=O)c1ccc(C(=O)O)cc1`, in experiment [2], the Potency entry was “inactive”.
The same measure, in the same setting: the entry for `Cc1c(N(C)C)c(=O)n(-c2ccccc2)n1C` is “inactive”.
For the compound `O=C(Cn1ccnc1[N+](=O)[O-])NCCO`, the Potency entry in experiment [2] was “inactive”.
The same measure, in the same setting: the entry for `Cc1cccc(Nc2ccccc2C(=O)O)c1C` is “inactive”.
As to `C[n+]1ccccc1/C=N/O`, the Potency entry in experiment [2] is “inactive”.
In the case of `C[C@@H](N)C(=O)O`, the compound was called inactive in experiment [1] and in experiment [3]. Moreover, the Potency entry in experiment [2] is “inactive”.
As for `Cc1cc(C)nc(NS(=O)(=O)c2ccc(N)cc2)n1`, the Potency entry in experiment [2] is “inactive”.
As for `C[N+]1(C)CCCC(OC(=O)C(O)(c2ccccc2)c2ccccc2)C1` (stereo unspecified), the Potency entry in experiment [2] is “inactive”.
Turning to `C1CCN2C[C@@H]3C[C@@H](CN4CCCC[C@@H]34)[C@H]2C1`, the Potency entry in experiment [2] was “inactive”. In addition, the call in experiment [3] was inactive.
Consider `Cc1ccsc1/C=C/C1=NCCCN1C`, for which, in experiment [2], the Potency entry was “inactive”.
Same read-out and setting: the entry for `CC1CCc2cc(F)cc3c(=O)c(C(=O)O)cn1c23` (stereo unspecified) is “inactive”.
On the same count and under the same terms, the entry for `O=C(O)c1ccccc1C(=O)Nc1ccc(S(=O)(=O)Nc2nccs2)cc1` is “inactive”.
Take `Cn1c(=O)c2c(ncn2CCO)n(C)c1=O`: the Potency entry in experiment [2] is “inactive”.
Same read-out and setting: the entry for `C/C=C/C(=O)N(CC)c1ccccc1C` is “inactive”.
`O=C(O)CCCCC1CCSS1` (stereo unspecified): the Potency result in experiment [2] is “inactive”. The call in experiment [3] was inactive.
For the compound `COc1nccnc1NS(=O)(=O)c1ccc(N)cc1`, in experiment [2], the Potency entry was “inactive”.
The same measure, in the same setting: the entry for `Cn1c([N+](=O)[O-])cnc1COC(N)=O` is “inactive”.
On to `CC(=O)NS(=O)(=O)c1ccc(N)cc1`, for which the Potency result in experiment [2] is “inactive”.
Turning to `CN[C@@H]1[C@H](O)[C@H](NC)[C@H]2O[C@@]3(O)C(=O)C[C@@H](C)O[C@H]3O[C@@H]2[C@H]1O`, the result in experiment [3] was inactive.
Consider `NC(=O)[C@@H]1CSSCCC(=O)N[C@@H](CCCCN=C(N)N)C(=O)NCC(=O)N[C@@H](CC(=O)O)C(=O)N[C@@H](Cc2c[nH]c3ccccc23)C(=O)N2CCC[C@H]2C(=O)N1` ([Mpa][hArg]GDWPC-NH2; disulfide 1-7), for which the Potency entry in experiment [2] is “inactive”.
For the compound `COc1ccccc1OCC(O)CO` (stereo unspecified), in experiment [2], the Potency result was “inactive”.
Regarding `CN(C(=O)c1c(O)c2ccccc2n(C)c1=O)c1ccccc1`, the call in experiment [1] and in experiment [3] was inactive. The Potency result in experiment [2] is “inactive”.
Take `O=C1c2ccccc2S(=O)(=O)N1CCCCN1CCN(c2ncccn2)CC1`: the call in experiment [1] and in experiment [3] was inactive. Further, the Potency entry in experiment [2] is “inactive”.
For the compound `CC[N+](CC)(CC(=O)Nc1c(C)cccc1C)Cc1ccccc1`, the Potency entry in experiment [2] is “inactive”.
For the compound `O=C(CCBr)N1CCN(C(=O)CCBr)CC1`, the Potency entry in experiment [2] is “inactive”.
For the compound `O=C(O)c1ccccc1OP(=O)(O)O`, the Potency entry in experiment [2] is “inactive”.
As for `O=C(O)CCCc1ccccc1`, in experiment [2], the Potency entry is “inactive”.
The same measure, in the same setting: the entry for `OC(CCN1CCCC1)(c1ccccc1)C1CCCCC1` (stereo unspecified) is “inactive”; for `CC(=O)N[C@@H](CC(C)C)C(=O)O` it is “inactive”; for `Nc1ccc(S(=O)(=O)c2ccc(N)cc2)cc1` it is “inactive”.
Still for that read-out and setting: the entry for `NC(=O)NC1NC(=O)NC1=O` (stereo unspecified) is “inactive”; for `Nc1ncnc2c1ncn2[C@@H]1O[C@H](COP(=O)(O)O)[C@@H](O)[C@H]1O` it is “inactive”; for `NS(=O)(=O)c1cc(C2(O)NC(=O)c3ccccc32)ccc1Cl` (stereo unspecified) it is “inactive”.
Still for that read-out and setting: the entry for `CCCCOC(=O)c1ccc(N)cc1` is “inactive”.

The record behind these values is PubChem BioAssay (NCATS).
